Data from PubChem BioAssay (NCATS).
Several values for one entry are separate records, joined by “and”; a condition that tells them apart may be missing. Equal entries are not always repeated. Results filed as inconclusive are left out. A call without a number means that no potency is given here. Activity calls are given as the source filed them. Unless noted, calls follow the shape of the dose curve; as a rule, active = well fitted curve in the direction sought with a large enough effect; inconclusive = small, poorly fitted or top-dose-only effect, or another doubt; inactive = no such curve, though single readings can be large; an effect the other way counts as inactive or inconclusive.

Key:
[1] = biological target: alpha-glucosidase (Oryza sativa, rice) (UniProt Q653V4); experiment: Counterscreen for Glucocerebrosidase Inhibitors: qHTS Assay for Rice alpha-Glucosidase at pH 5.0 (AID 997)
Method in brief: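 Rice alpha-glucosidase (4 nM final) with 400 uM 4-methylumbelliferyl-alpha-D-glucopyranoside in citrate buffer pH 5.0, 20 min at room temperature, stopped at pH 10; fluorescence 365/440 nm, compounds 0.7 nM–77 uM, AC50 from Hill fits.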

[2] = Validation of Assay for Modulators of Lamin A Splicing (AID 1459; active = well fitted curve in the direction sought with a large enough effect in the signal ratio; the % refers to the signal ratio;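 also: cells exposed to compound for two days before reading; ratio rise marks activators and ratio drop marks inhibitors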)
Method in brief: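 Splicing correction read as GFP (500-530 nm) over DsRed2 (575-640 nm) object intensity after 48 h compound exposure of reporter HeLa S3 clones (600 cells/well, 2% FBS medium); ancitabine and cycloheximide titrations, 0.5% DMSO as vehicle.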

[3] = qHTS Assay for Lipid Storage Modulators (AID 1519; calls by dose curve); conditions: Drosophila S3 cells, BODIPY lipid droplet/cell ratio, laser cytometry, cells loaded with oleic acid; for activity change, negative = inhibition: at 57.5 µM (top of the series)
Method in brief: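 Cells seeded at 5,000 per well were treated with compounds over a concentration series and loaded with oleic acid (400 uM, as added). Lipid droplet fluorescence (488 nm excitation, 500-530 nm channel) was read by laser-scanning cytometry and normalized to 20 uM Triacsin C.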

[4] = biological target: DNA repair nuclease/redox regulator APEX1 (Homo sapiens) (UniProt P27695); experiment: qHTS Validation Assay for Inhibitors of the Human Apurinic/apyrimidinic Endonuclease 1 (APE1) (AID 1705; also: potency is read from the fitted curve at half-maximal effect;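 as to activity change, negative = inhibition: TAMRA fluorescence gain over two minutes as APE1 cuts a quenched THF abasic duplex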)
Method in brief: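 Activity read as rising fluorescence (598 nm emission, 525 nm excitation) from incision of a TAMRA/BHQ-2 duplex carrying a THF abasic site (50 nM). Compound and enzyme sat 15 min at RT before substrate start; signal change between first and third 60-s reads.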

[5] = biological target: Endonuclease 4 (Escherichia coli (strain K12)) (UniProt P0A6C1); experiment: Counterscreen for APE1 Inhibitors: qHTS Validation Assay for Inhibitors of Endonuclease IV (AID 1708); also: potency is read from the fitted curve at half-maximal effect
Method in brief: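 E. coli EndoIV at 2 nM final, preincubated 15 min at room temperature with compound, then 50 nM TAMRA/BHQ-2 THF abasic-site duplex added. Buffer: 50 mM Tris-HCl pH 7.5, 50 mM NaCl, 2 mM MgCl2, 1 mM DTT, 0.01% Tween-20. Kinetic fluorescence increase, third minus first read.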

[6] = qHTS for differential inhibitors of proliferation of Plasmodium falciparum line 3D7 (AID 1876); also: potency is read from the fitted curve at half-maximal effect
[7] = qHTS for differential inhibitors of proliferation of Plasmodium falciparum line D10 (AID 1877);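 also: parasites grown with compound for 72 h before DNA staining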
[8] = qHTS for differential inhibitors of proliferation of Plasmodium falciparum line Dd2 (AID 1882); conditions: Potency: Plasmodium falciparum Dd2 proliferation inhibition; also: nearly all actives have a fitted effect of over 65% in size; also: potency is read from the fitted curve at half-maximal effect
Method in brief: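 Dd2-infected erythrocytes (0.3% parasitemia, 2.5% hematocrit final) incubated with compound 72 h at 37 C, 5% CO2; lysed with saponin/Triton buffer containing SYBR Green I, incubated overnight in the dark, then read by fluorescence (485/535 nm). Normalized to 0.29 uM artemisinin and DMSO.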

[9] = qHTS Assay for Modulators of Human Peripheral Myelin Protein 22 (PMP22) Expression/Activity (AID 1967; active = well fitted curve in the direction sought with a large enough effect in the signal ratio; the % refers to the signal ratio)
Method in brief: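 Readout is the corrected green/red luminescence ratio after 24 h compound exposure, normalised to untreated cells (0%). Engineered MSC80 mouse Schwann cells express green luciferase from the mouse Pmp22 promoter and red luciferase from EF-alpha as internal control.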

[10] = biological target: Ferritin light chain (Equus caballus) (UniProt P02791); experiment: qHTS Validation Assay for Identification of Novel General Anesthetics (AID 2323); also: potency is read from the fitted curve at half-maximal effect
Method in brief: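 Competitive displacement of the profluorescent anesthetic 1-AMA (50% saturated, PBS) from 10 uM apoferritin, 10 min, room temperature. Activity is normalized 380/535 nm fluorescence; concentration-response fitted with a four-parameter Hill equation.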

[11] = biological target: ATP-dependent DNA helicase Q1 (Homo sapiens) (UniProt P46063); experiment: qHTS Validation Assay for Inhibitors of RecQ-Like Dna Helicase 1 (RECQ1) (AID 2353)
Method in brief: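 50 nM RECQ1T1 preincubated 15 min with compound in Tris pH 8.0 buffer with MgCl2, DTT, Tween-20 and 2.5 ug/ml poly(dI-dC); started with 200 nM TAMRA/BHQ-2 forked duplex and 2 mM ATP. Unwinding read as fluorescence (525/598 nm), two reads 2 h apart.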

[12] = biological target: RecQ-like DNA helicase BLM (Homo sapiens) (UniProt P54132); experiment: qHTS Validation Assay for Inhibitors of Bloom's syndrome helicase (BLM) (AID 2364); also: potency is read from the fitted curve at half-maximal effect
Method in brief: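 50 nM BLM preincubated 15 min at room temperature with compound in pH 8.0 Tris buffer containing 2.5 ug/ml poly(dI-dC); started with 200 nM TAMRA/BHQ-2 forked duplex and 2 mM ATP (final). Unwinding read as TAMRA fluorescence increase, two reads 2 h apart.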

[13] = Counterscreen for APE1 Inhibitors: Fluorescent Dye Displacement Validation Assay (AID 1707)
Method in brief: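 Assay buffer: Tris-HCl pH7.5 with 50mM NaCl, 2 mM MgCl2, 0.01% Tween-20. Dye 250 nM, duplex 50 nM final. Readout: decrease in ThO endpoint fluorescence, 480 nm excitation, 540 nm emission.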

[14] = qHTS for differential inhibitors of proliferation of Plasmodium falciparum line 7G8 (AID 1815);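 also: parasite growth measured after three days of incubation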; also: potency is read from the fitted curve at half-maximal effect
[15] = qHTS for differential inhibitors of proliferation of Plasmodium falciparum line GB4 (AID 1816); conditions: Potency: Plasmodium falciparum GB4 proliferation inhibition;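 also: parasite growth measured after 72 h incubation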; also: potency is read from the fitted curve at half-maximal effect
[16] = qHTS for differential inhibitors of proliferation of Plasmodium falciparum line W2 (AID 1883); conditions: Potency: Plasmodium falciparum W2 proliferation inhibition;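 also: parasites grown with compound for 72 h before lysis and staining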; also: potency is read from the fitted curve at half-maximal effect
[17] = qHTS for differential inhibitors of proliferation of Plasmodium falciparum line HB3 (AID 1886); conditions: Potency: Plasmodium falciparum HB3 proliferation inhibition;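 also: parasites grown with compound for 72 h before SYBR Green readout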; also: potency is read from the fitted curve at half-maximal effect
[18] = measured here: cell count channel max response
[19] = measured here: lipid channel max response

DNA repair nuclease/redox regulator APEX1 (Homo sapiens), sequence (P27695 whole entry, looked up): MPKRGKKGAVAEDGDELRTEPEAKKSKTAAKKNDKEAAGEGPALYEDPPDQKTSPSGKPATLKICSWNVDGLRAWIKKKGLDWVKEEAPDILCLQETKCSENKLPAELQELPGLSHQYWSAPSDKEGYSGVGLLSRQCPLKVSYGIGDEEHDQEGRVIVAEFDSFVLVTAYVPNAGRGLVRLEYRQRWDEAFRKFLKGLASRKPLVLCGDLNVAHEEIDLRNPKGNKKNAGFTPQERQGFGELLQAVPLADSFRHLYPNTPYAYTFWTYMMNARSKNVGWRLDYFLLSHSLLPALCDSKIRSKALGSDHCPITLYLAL
ATP-dependent DNA helicase Q1 (Homo sapiens), sequence (P46063 whole entry, looked up): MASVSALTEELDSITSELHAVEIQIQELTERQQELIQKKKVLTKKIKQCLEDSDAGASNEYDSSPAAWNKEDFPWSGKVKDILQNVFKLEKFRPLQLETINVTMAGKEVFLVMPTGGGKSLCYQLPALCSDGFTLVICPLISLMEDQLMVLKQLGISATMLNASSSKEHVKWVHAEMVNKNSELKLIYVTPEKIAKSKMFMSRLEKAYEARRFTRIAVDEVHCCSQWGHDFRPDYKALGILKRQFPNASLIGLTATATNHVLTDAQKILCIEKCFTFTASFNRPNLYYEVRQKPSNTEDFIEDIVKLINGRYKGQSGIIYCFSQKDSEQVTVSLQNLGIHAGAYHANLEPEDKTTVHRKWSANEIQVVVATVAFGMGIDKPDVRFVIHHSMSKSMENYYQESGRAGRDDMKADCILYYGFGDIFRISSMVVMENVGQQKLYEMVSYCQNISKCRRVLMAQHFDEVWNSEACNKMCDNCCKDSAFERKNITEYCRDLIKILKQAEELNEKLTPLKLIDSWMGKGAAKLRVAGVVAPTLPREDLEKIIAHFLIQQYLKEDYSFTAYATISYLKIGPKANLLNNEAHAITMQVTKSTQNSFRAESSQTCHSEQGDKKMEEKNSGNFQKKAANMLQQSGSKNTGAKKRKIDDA
Ferritin light chain (Equus caballus), sequence (P02791 2-175 limits assumed): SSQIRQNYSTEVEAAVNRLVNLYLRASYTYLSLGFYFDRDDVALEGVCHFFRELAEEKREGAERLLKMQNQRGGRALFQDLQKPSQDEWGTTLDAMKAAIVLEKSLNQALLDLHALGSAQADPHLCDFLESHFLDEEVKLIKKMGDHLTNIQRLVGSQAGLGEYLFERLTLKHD
RecQ-like DNA helicase BLM (Homo sapiens), sequence (P54132 whole entry, looked up): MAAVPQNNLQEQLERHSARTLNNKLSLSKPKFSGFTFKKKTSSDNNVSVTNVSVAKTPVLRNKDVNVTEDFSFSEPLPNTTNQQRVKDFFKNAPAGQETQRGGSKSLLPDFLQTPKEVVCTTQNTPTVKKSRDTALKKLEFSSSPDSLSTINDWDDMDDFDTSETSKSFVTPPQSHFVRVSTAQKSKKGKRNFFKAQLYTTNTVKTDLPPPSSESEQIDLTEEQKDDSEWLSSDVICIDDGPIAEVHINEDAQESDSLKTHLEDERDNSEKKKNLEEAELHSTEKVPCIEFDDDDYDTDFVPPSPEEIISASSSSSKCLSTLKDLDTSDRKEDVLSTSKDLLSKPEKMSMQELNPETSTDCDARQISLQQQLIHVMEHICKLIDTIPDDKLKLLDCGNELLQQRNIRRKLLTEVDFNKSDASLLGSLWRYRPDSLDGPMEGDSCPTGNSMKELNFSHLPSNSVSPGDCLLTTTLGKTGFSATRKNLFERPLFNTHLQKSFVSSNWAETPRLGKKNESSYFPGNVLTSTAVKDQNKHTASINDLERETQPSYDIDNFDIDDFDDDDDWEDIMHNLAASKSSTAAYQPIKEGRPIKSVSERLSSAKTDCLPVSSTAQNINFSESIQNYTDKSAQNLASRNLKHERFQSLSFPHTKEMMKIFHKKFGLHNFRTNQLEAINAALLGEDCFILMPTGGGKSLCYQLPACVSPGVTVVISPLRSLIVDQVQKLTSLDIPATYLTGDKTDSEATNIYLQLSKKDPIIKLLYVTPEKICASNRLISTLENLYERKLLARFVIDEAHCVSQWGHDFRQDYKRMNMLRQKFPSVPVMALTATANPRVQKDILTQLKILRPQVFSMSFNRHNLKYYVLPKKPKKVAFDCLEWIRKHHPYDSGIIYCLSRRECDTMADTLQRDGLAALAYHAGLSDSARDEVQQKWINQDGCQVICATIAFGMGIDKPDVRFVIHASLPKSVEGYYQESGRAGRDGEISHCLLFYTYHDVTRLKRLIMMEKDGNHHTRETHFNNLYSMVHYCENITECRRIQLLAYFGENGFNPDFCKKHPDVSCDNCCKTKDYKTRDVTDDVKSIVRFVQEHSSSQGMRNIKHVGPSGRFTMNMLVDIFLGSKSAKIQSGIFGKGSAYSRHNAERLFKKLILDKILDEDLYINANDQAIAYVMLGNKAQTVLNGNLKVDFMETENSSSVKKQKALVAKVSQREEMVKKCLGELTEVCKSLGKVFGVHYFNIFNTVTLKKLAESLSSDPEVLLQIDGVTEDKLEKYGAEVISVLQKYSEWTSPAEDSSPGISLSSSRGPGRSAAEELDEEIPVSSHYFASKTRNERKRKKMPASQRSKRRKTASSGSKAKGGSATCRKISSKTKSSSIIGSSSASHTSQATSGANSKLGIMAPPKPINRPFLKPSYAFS

SMILES	outcome [1]	outcome [2]	activity change, negative = inhibition [3]	max response [3, 18]	max response [3, 19]	Potency [4]	Potency [5]	Potency [6]	Potency [7]	Potency [8]	outcome [9]	Potency [10]	Potency [11]	Potency [12]	Potency [13]	Potency [14]	Potency [15]	Potency [16]	Potency [17]
O=C(O)c1cc2cc(F)ccc2[nH]1	inactive	inactive	8.59% (inactive) and -0.743% (inactive)	14.4% and 31%	24.2% and 29.2%	inactive	inactive	inactive	inactive	inactive	inactive	inactive	inactive	inactive					
COc1cc(C(O)C(=O)O)ccc1O (stereo not drawn)		inactive				inactive	inactive	inactive	inactive	inactive	inactive	inactive	inactive		inactive	inactive	inactive	inactive	inactive
Nc1ncnc2c1ncn2C1CCCO1 (stereo not drawn)		inactive	-1.26% (inactive)	24.9%	22.8%		inactive	inactive	inactive	inactive		inactive	inactive		inactive	inactive	inactive		inactive
O=c1onc2cnc3ccccc3n12	inactive	inactive	0.198% (inactive)	54.3%	54.9%		inactive					inactive	inactive	inactive	inactive			inactive	5.62 µM (active)
O=C(O)/C=C/c1cnc[nH]1		inactive				inactive	inactive	inactive	inactive	inactive	inactive	inactive	inactive		inactive	inactive	inactive	inactive	inactive
N=S(=O)(O)Cc1noc2ccccc12		inactive	-0.718% (inactive)	21.5%	20%	inactive		inactive	inactive		inactive	inactive	inactive		inactive				inactive
CCCCCCC/C=C\CCCCCCCCC(=O)O	inactive	inactive	-0.534% (inactive)	-11.1%	-10.7%	35.5 µM (active)		inactive	inactive		inactive	31.6 µM (active)		28.2 µM (active)		inactive	inactive	inactive	inactive
NC/C=C\C(=O)O	inactive	inactive	4.68% (inactive) and 0.384% (inactive)	-7.52% and 26.3%	-6.79% and 26.6%		inactive	inactive	inactive	inactive	inactive	inactive	inactive		inactive	inactive	inactive	inactive	inactive
N[C@H](C(=O)O)[C@H](O)C(=O)O	inactive	inactive	1.02% (inactive)	-11.9%	-6.36%	inactive	inactive	inactive	inactive	inactive		inactive	inactive			inactive	inactive	inactive	inactive
NCC(O)(CS(=O)(=O)O)c1ccc(Cl)cc1 (stereo not drawn)		inactive				inactive	inactive	inactive	inactive	inactive	inactive	inactive	inactive		inactive	inactive	inactive	inactive	inactive
CCCCCCCCCCCCCCC[C@H](O)[C@H](N)CO	inactive	inactive	-9.53% (inactive)	-83.5%	-95.1%	inactive	31.6 µM (active)	inactive		inactive	inactive		inactive					12.6 µM (active)	
O=C(O)C1=CC(=C(c2ccc(O)c(C(=O)O)c2)c2ccc(O)c(C(=O)O)c2)C=CC1=O	inactive	inactive	3.23% (inactive) and 0.986% (inactive)	16.1% and 56.8%	22% and 58.3%		0.708 µM (active)			inactive		inactive		0.794 µM (active)	inactive				
C=CCn1c(=O)c2c(nc(-c3ccc(S(=O)(=O)O)cc3)n2C)n(C)c1=O	inactive	inactive				inactive	inactive	inactive	inactive	inactive	inactive	inactive	inactive		inactive	inactive	inactive	inactive	inactive
[Li+]	inactive	inactive				inactive	inactive	inactive	inactive	inactive	inactive	inactive	inactive	inactive	inactive	inactive	inactive	inactive	inactive
CC1=C(/C=C/C(C)=C/C=C/C(C)=C\C(=O)O)C(C)(C)CCC1		inactive	6.72% (inactive)	3.57%	13.6%	inactive	inactive	14.1 µM (active)		10 µM (active)			inactive			7.94 µM (active)	12.6 µM (active)	8.91 µM (active)	10 µM (active)
